# How the values were obtained:
# Test in all cases: DAPPL (digital affinity profiling via proximity ligation, sequencing); 10 mM Tris-HCl pH 7.5, 50 mM NaCl, 1 mM DTT, 4% glycerol, room temperature, 30 min; GST-TFs on glutathione beads, 16-mer random dsDNA library, 0.1% formaldehyde crosslink after washing; high values mean tight binding
# [1] = target: T1, FLI1 (Homo sapiens, UniProt Q01543 1-452); conditions: protein: recombinant; tags: N-terminal GST; dsDNA, one strand shown
# T1 sequence: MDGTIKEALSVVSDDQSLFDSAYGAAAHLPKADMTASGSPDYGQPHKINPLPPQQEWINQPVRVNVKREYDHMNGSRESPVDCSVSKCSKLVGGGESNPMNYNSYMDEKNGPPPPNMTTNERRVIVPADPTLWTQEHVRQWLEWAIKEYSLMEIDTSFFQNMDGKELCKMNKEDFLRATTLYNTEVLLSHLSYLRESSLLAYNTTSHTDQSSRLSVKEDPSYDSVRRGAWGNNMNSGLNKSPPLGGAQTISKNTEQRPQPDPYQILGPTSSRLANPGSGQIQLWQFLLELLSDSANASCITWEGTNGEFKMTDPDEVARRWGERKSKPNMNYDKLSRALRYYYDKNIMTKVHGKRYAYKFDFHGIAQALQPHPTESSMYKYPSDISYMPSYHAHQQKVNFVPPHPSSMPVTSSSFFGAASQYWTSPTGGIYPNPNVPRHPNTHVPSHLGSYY
# In short: (§1)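 Human transcription factors carrying a GST fusion were produced in yeast, bound to glutathione beads, tagged with DNA barcodes and pooled together with a tag-only sample. Each pool was held with 200 nmole of a random double-stranded 16-mer DNA library in Tris/NaCl/DTT/glycerol buffer for 30 min at room temperature, then washed, crosslinked in 0.1% formaldehyde, proximity-ligated with BsaI/T4 ligase (1 h, 37 °C), PCR-amplified and sequenced on an Illumina NextSeq500. Binding signal is the read frequency of each hexamer for a given factor divided by its frequency in the tag-only sample.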
# [2] = target: T2, ELK1 (Homo sapiens, UniProt P19419 1-428); conditions: protein: recombinant; tags: N-terminal GST; dsDNA, one strand shown
# T2 sequence: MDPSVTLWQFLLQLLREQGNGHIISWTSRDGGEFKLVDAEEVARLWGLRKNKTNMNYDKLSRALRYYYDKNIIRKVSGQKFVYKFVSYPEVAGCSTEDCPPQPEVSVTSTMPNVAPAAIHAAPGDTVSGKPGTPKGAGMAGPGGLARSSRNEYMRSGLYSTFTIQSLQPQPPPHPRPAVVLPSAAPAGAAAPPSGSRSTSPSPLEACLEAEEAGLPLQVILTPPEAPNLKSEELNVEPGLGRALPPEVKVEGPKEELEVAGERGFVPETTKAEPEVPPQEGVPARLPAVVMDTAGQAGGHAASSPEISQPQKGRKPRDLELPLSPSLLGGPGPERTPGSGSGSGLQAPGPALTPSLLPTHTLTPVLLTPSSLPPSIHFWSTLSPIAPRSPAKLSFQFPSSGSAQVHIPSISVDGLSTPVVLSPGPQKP
# In short: as §1
# [3] = target: T3, GABPA (Homo sapiens, UniProt Q06546 1-454); conditions: protein: recombinant; tags: N-terminal GST; dsDNA, one strand shown
# T3 sequence: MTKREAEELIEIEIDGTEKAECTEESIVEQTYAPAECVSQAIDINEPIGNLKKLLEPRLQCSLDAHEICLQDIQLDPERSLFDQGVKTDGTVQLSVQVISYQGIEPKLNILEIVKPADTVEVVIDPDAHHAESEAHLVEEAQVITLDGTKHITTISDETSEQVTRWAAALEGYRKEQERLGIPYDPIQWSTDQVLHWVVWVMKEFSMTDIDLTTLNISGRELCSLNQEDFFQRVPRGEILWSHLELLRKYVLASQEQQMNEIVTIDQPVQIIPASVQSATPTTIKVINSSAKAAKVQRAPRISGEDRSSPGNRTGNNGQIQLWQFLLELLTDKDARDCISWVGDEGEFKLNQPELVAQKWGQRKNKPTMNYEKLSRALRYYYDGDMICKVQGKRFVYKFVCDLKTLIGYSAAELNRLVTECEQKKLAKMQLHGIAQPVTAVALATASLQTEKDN
# In short: as §1
# [4] = target: T4, ERG (Homo sapiens, UniProt P11308 1-479); conditions: protein: recombinant; tags: N-terminal GST; dsDNA, one strand shown
# T4 sequence: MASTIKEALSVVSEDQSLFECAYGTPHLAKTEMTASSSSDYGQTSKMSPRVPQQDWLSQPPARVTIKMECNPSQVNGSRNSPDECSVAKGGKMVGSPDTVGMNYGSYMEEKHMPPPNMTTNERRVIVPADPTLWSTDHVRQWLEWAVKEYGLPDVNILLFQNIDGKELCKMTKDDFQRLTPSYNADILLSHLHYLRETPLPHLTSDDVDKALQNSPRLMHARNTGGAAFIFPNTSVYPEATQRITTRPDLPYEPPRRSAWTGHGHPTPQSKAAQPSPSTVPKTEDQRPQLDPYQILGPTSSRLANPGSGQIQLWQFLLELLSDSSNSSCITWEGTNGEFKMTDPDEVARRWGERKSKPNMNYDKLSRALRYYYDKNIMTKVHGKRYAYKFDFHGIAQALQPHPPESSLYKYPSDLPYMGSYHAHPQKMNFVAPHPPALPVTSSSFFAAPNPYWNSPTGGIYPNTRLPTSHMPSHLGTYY
# In short: as §1
# [5] = target: ELF1 (Homo sapiens, UniProt P32519 1-619); conditions: protein: recombinant; tags: N-terminal GST; dsDNA, one strand shown
# ELF1, sequence (P32519 whole entry): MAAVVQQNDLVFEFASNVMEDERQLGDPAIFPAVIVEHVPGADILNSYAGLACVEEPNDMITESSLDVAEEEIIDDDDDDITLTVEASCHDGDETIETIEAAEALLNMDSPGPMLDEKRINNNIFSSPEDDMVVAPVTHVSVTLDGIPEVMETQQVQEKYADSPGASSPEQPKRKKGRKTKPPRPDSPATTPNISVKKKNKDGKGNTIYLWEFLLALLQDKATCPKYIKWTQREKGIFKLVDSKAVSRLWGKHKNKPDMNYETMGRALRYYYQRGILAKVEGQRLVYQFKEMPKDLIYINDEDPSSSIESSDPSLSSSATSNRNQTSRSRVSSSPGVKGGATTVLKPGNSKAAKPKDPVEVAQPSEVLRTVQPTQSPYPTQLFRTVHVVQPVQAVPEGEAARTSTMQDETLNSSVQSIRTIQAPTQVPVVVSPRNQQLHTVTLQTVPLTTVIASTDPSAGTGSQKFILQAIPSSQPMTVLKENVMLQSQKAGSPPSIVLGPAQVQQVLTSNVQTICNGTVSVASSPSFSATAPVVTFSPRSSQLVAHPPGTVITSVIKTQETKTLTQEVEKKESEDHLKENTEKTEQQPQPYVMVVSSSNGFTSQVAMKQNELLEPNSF
# In short: as §1
# [6] = target: T5, EHF (Homo sapiens, UniProt Q9NZC4 1-300); conditions: protein: recombinant; tags: N-terminal GST; dsDNA, one strand shown
# T5 sequence: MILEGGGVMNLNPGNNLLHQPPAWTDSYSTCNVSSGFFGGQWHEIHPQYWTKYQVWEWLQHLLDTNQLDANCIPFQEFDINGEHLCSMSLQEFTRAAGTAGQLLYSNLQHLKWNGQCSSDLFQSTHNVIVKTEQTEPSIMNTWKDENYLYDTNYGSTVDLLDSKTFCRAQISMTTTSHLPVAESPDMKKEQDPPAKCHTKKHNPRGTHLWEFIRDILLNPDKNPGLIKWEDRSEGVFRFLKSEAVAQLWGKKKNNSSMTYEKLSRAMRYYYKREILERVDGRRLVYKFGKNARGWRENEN
# In short: as §1
# [7] = target: SPI1 (Homo sapiens, UniProt P17947 1-270); conditions: protein: recombinant; tags: N-terminal GST; dsDNA, one strand shown
# In short: as §1
# [8] = target: SPIB (Homo sapiens, UniProt Q01892 1-262); conditions: protein: recombinant; tags: N-terminal GST; dsDNA, one strand shown
# SPIB, sequence (Q01892 whole entry): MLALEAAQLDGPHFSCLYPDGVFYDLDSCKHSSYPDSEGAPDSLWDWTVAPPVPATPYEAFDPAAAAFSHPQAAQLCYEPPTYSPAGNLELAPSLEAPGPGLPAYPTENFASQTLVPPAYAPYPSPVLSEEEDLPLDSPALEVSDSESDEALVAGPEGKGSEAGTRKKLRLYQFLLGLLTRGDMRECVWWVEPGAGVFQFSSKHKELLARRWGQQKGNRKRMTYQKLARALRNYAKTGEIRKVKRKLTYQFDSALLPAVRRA
# In short: as §1
# [9] = target: T6, ELK3 (Homo sapiens, UniProt P41970 1-407); conditions: protein: recombinant; tags: N-terminal GST; dsDNA, one strand shown
# T6 sequence: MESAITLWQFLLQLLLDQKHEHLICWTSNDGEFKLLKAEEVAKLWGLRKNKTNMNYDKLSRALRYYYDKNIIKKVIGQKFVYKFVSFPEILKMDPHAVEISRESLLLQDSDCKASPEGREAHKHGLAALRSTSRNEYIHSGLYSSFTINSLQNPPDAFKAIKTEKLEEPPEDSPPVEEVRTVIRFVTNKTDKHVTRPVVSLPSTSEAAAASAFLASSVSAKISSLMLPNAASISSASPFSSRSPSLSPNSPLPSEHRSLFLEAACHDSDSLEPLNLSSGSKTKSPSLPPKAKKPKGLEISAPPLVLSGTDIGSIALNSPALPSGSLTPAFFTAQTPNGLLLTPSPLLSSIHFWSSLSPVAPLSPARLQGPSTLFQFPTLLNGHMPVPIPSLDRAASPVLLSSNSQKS
# In short: as §1
# [10] = target: T7, FEV (Homo sapiens, UniProt Q99581 1-238); conditions: protein: recombinant; tags: N-terminal GST; dsDNA, one strand shown
# T7 sequence: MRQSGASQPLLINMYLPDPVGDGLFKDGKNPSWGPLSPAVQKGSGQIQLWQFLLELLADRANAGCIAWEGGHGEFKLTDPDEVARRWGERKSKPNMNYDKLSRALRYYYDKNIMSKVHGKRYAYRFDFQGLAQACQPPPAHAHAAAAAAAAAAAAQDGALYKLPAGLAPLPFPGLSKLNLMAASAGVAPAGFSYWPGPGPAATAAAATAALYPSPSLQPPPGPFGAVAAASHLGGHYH
# In short: as §1
# [11] = target: ETV5 (Homo sapiens, UniProt P41161 1-510); conditions: protein: recombinant; tags: N-terminal GST; dsDNA, one strand shown
# ETV5, sequence (P41161 whole entry): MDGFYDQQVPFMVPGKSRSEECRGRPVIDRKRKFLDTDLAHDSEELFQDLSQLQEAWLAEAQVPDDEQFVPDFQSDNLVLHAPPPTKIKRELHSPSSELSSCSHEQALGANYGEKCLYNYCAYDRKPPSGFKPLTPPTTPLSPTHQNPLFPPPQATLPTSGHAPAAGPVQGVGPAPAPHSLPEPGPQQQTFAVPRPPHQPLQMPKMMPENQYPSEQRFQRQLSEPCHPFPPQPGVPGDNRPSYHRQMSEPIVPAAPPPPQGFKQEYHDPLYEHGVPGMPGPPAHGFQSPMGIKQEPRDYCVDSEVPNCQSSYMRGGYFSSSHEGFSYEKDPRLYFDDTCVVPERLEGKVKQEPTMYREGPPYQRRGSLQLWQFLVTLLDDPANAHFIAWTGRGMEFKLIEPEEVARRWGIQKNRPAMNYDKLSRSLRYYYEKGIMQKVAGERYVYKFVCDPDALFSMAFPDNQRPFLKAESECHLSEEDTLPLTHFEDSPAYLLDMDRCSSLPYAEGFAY
# In short: as §1
# [12] = target: HSF1 (Homo sapiens, UniProt Q00613 1-529); conditions: protein: recombinant; tags: N-terminal GST; chain copies: 3; dsDNA, one strand shown
# HSF1, sequence (Q00613 whole entry): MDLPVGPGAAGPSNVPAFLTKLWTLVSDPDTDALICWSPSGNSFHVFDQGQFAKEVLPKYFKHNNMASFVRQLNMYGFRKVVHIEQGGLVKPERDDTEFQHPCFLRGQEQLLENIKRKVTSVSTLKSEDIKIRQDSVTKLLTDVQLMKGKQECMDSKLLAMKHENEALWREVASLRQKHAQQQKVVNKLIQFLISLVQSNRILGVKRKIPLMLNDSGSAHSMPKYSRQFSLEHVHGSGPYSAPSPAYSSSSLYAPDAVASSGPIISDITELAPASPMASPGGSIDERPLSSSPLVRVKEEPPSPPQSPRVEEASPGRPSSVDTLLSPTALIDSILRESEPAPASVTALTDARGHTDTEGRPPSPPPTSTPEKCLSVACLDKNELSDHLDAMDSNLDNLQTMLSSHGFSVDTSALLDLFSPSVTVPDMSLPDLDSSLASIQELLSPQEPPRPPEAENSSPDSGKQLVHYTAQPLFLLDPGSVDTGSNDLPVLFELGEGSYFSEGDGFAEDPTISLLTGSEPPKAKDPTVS
# In short: as §1
# [13] = target: T8, SPIC (Homo sapiens, UniProt Q8N5J4 1-248); conditions: protein: recombinant; tags: N-terminal GST; dsDNA, one strand shown
# T8 sequence: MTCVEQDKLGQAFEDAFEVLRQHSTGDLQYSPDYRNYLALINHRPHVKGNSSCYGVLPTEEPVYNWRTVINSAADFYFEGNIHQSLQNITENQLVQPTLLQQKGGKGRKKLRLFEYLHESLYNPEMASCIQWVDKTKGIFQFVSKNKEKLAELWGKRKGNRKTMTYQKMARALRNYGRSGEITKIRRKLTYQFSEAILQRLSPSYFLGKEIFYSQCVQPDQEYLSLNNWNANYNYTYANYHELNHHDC
# In short: as §1
# [14] = target: ELF4 (Homo sapiens, UniProt Q99607 1-663); conditions: protein: recombinant; tags: N-terminal GST; dsDNA, one strand shown
# ELF4, sequence (Q99607 whole entry): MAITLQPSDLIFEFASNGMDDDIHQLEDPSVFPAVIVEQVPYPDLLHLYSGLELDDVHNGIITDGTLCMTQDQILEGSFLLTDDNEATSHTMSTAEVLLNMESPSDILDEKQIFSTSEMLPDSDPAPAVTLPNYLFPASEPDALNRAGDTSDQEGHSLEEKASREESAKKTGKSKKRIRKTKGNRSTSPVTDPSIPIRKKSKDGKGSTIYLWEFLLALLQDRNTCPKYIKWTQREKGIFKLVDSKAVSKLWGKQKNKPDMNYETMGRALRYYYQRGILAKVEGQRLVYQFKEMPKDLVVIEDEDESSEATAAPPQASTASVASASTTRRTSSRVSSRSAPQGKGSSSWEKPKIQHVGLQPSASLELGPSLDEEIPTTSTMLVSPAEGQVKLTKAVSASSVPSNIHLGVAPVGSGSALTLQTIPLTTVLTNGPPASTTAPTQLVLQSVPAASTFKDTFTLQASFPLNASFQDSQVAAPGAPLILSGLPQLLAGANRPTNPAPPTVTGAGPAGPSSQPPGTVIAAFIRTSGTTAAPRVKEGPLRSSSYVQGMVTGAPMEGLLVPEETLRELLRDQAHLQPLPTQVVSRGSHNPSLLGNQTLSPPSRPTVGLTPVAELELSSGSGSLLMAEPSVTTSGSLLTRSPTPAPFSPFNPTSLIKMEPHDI
# In short: as §1
# [15] = target: T9, ELK4 (Homo sapiens, UniProt P28324-2 1-405); conditions: protein: recombinant; tags: N-terminal GST; dsDNA, one strand shown
# T9 sequence: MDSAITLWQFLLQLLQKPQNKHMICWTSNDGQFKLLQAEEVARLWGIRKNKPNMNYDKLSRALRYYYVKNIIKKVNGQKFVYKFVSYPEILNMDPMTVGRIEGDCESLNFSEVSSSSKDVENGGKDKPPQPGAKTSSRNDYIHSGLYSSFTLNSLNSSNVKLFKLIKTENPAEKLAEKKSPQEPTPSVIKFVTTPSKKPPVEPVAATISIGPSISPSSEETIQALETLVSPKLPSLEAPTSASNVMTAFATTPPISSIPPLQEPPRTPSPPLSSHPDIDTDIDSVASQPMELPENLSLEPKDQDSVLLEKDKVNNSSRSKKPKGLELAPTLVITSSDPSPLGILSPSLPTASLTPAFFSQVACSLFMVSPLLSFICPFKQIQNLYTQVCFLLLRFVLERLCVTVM
# In short: as §1
# [16] = target: T10, ETV2 (Homo sapiens, UniProt O00321 1-342); conditions: protein: recombinant; tags: N-terminal GST; dsDNA, one strand shown
# T10 sequence: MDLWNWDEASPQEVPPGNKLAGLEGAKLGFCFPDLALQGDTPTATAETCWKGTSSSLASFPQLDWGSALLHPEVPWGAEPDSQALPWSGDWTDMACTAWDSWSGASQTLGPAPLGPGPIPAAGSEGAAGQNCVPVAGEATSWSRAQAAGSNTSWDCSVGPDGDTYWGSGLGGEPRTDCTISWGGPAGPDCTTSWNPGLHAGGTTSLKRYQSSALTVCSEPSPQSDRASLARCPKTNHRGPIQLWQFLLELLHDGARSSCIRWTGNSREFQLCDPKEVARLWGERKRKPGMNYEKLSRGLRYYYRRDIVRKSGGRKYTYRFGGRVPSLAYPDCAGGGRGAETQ
# In short: as §1
# [17] = target: T11, ELF3 (Homo sapiens, UniProt P78545 1-371); conditions: protein: recombinant; tags: N-terminal GST; dsDNA, one strand shown
# T11 sequence: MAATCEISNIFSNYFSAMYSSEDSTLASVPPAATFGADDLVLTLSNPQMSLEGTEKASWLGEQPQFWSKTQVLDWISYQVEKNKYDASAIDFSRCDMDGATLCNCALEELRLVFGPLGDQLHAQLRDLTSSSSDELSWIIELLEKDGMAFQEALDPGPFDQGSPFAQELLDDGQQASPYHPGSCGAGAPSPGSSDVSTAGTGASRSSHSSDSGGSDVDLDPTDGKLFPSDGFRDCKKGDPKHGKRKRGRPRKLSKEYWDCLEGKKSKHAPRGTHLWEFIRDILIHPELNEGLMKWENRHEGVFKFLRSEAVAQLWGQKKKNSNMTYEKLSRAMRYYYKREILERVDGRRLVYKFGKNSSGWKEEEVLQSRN
# In short: as §1
# [18] = target: CRX (Homo sapiens, UniProt O43186 1-299); conditions: protein: recombinant; tags: N-terminal GST; dsDNA, one strand shown
# CRX, sequence (O43186 whole entry): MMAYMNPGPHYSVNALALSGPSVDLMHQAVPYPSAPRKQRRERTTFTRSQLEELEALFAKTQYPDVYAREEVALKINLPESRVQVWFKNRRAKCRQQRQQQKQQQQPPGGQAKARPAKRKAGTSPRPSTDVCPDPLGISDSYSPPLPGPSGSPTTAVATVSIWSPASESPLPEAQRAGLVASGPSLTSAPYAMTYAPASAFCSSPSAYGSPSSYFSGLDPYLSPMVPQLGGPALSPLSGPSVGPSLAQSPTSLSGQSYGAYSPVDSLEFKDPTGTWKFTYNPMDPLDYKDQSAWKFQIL
# In short: as §1
# [19] = target: ETV1 (Homo sapiens, UniProt P50549 1-477); conditions: protein: recombinant; tags: N-terminal GST; dsDNA, one strand shown
# ETV1, sequence (P50549 whole entry): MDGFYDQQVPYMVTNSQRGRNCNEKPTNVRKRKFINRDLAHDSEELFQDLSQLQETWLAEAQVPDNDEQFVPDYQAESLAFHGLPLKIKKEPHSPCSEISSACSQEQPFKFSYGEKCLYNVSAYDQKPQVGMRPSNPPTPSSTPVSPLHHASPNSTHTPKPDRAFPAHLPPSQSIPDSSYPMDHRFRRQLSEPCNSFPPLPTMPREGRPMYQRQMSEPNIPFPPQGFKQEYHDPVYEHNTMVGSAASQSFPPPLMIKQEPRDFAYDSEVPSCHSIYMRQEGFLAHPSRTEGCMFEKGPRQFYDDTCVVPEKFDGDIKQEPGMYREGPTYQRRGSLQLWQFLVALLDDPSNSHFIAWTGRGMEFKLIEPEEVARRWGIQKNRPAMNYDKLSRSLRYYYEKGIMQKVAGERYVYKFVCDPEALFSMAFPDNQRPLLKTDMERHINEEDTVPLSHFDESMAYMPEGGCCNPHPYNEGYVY
# In short: as §1
sequence,measurement,setting,value
TTATTA,binding signal,[1],"1.17 fold enrichment (6-mer frequency, TF over GST control)"
same,binding signal,[2],"1.05 fold enrichment (6-mer frequency, TF over GST control)"
same,binding signal,[3],"1.04 fold enrichment (6-mer frequency, TF over GST control)"
same,binding signal,[4],"1.1 fold enrichment (6-mer frequency, TF over GST control)"
same,binding signal,[5],"1.1 fold enrichment (6-mer frequency, TF over GST control)"
same,binding signal,[6],"1.14 fold enrichment (6-mer frequency, TF over GST control)"
same,binding signal,[7],"1.1 fold enrichment (6-mer frequency, TF over GST control)"
same,binding signal,[8],"1.04 fold enrichment (6-mer frequency, TF over GST control)"
same,binding signal,[9],"1.2 fold enrichment (6-mer frequency, TF over GST control)"
same,binding signal,[10],"1.09 fold enrichment (6-mer frequency, TF over GST control)"
same,binding signal,[11],"1.14 fold enrichment (6-mer frequency, TF over GST control)"
same,binding signal,[12],"1.75 fold enrichment (6-mer frequency, TF over GST control)"
same,binding signal,[13],"1.31 fold enrichment (6-mer frequency, TF over GST control)"
same,binding signal,[14],"1.18 fold enrichment (6-mer frequency, TF over GST control)"
same,binding signal,[15],"1.03 fold enrichment (6-mer frequency, TF over GST control)"
same,binding signal,[16],"1.2 fold enrichment (6-mer frequency, TF over GST control)"
same,binding signal,[17],"1.09 fold enrichment (6-mer frequency, TF over GST control)"
same,binding signal,[18],"2.49 fold enrichment (6-mer frequency, TF over GST control)"
same,binding signal,[19],"1.11 fold enrichment (6-mer frequency, TF over GST control)"

# — article PMC7862700, “An all-to-all approach to the identification of sequence-specific readers for epigenetic DNA modifications on cytosine”
